The source of these data is PubChem BioAssay (NCATS).

Inconclusive results are not listed. Unmarked numbers belong to inactive results. Calls of active or inactive are those of the source. Calls follow the shape of the full dose curve.
Potency is read from the fitted curve at half-maximal effect.

This test is described as follows: A High-Content qHTS Against Drug Library for the Identification of Small Molecules that Inhibit DYT1 Early Onset Primary Dystonia-Associated Cell Pathology (AID 1645839). The conditions noted are these: HEK293 Flp-In EGFP-delE TorsinA, punctate imaging, 48 h; series mostly up to 46.1 µM; % pathology change, negative = correction: at the top concentration. An outline of the steps: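 High-content imaging quantified EGFP-TorsinA mislocalization in HEK293-derived cells inducibly expressing DYT1 mutant torsinA, after 48 h exposure to compound given together with tetracycline induction. Cell count served as a toxicity channel alongside %pathology.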
In general terms: In qHTS, concentration-response curves come from the screen itself.
For `C#Cc1ccc(-c2ccccc2F)cc1`, the “% pathology change, negative = correction” value (“% pathology change” for short) is -15.1%.

With `O=C(COCCOCCOCC(=O)Nc1c(I)cc(I)c(C(=O)O)c1I)Nc1c(I)cc(I)c(C(=O)O)c1I`, the “% pathology change” value is 12.6%.

Consider `CCCCCCCCCCCCCC[N+](C)(C)C`, for which the Potency was 10 µM (active). With `CC(C)(C)C(=O)OCOC(=O)C1N2C(=O)CC2S(=O)(=O)C1(C)C` (configuration not stated), the “% pathology change” value was -0.925%.

In the case of `Cc1[nH]cnc1-c1ccc(Cl)cc1`, the “% pathology change” value was -10%.

As for `O=C(O)Cn1c(=O)n(Cc2ccc(Br)cc2F)c(=O)c2ccc(Cl)cc21`, the “% pathology change” value is -3.22%. `O=C(Oc1ccccc1)c1cccc(C(=O)Oc2ccccc2)c1`: the “% pathology change” value was 16.4% [at 104 µM]. Same read-out and setting: with `CCOC(=O)C(O)c1ccccc1` (configuration not stated) the figure was 2.02%; with `Brc1ccccc1-c1ccccc1`, -15.1% [at 91.7 µM]; with `CC(COc1ccccc1)NN` (configuration not stated), -11.7%.

For the compound `CCOc1c(N2CCOCC2)cnn(C)c1=O`, the “% pathology change” value is 2.62%. On the same count and under the same terms, the figure for `CC(C)(C)C(O)/C=C/c1ccc2c(c1)OCO2` (configuration not stated) is -11.8%.

On to `Nc1nnnn1-c1ccccc1`, for which the “% pathology change” value was 1.18%.

As to `Cc1ccc(-c2ccccc2C#N)cc1`, the “% pathology change” value is 4.25%. With `COC(=O)CCCCC(CCSS/C(CCO)=C(\C)N(C=O)Cc1cnc(C)nc1N)SC(C)=O` (configuration not stated), the “% pathology change” value is 15%.

Turning to `COC(=O)c1cc(Cl)ccc1NS(=O)(=O)C(F)(F)F`, the “% pathology change” value is 1.59%. The same measure, in the same setting: with `C/C(=N\O)[C@@H](C)NCC(C)(C)CN[C@H](C)/C(C)=N/O` the figure was 15.7%; with `CCOc1ccccc1OCC1CNCCO1` (configuration not stated), -4%; with `CCN(CC)CC(=O)Oc1ccc(NC(C)=O)cc1`, 0.0712%. On the same count and under the same terms, with `COC(=O)c1cc(S(N)(=O)=O)ccc1OC` the figure was 4.62%.

For `CC1(C)S[C@@H]2[C@H](NC(=O)C(c3ccccc3)S(=O)(=O)O)C(=O)N2[C@H]1C(=O)O` (some centres not stated), the “% pathology change” value was 7.86%. On the same count and under the same terms, the figure for `Nc1nc(=O)n([C@@H]2O[C@H](CO)[C@@H](O)[C@@H]2F)cc1I` is 1.65%.
